We go through 95 molecules from PubChem BioAssay AID2314 (National Center for Advancing Translational Sciences (NCATS), 2010).

“And” between values parts separate entries of the source, which are not always exact repeats. Identical values can stand only once. About 37,000 (12%) of roughly 300,000 compounds were called active. The list comes from a sample in which actives are over-represented; it also holds similar structures and randomly drawn compounds. Unmarked numbers belong to inactive results. Cut-off read from the data, not from the text of the source: active = max response mostly above about 13% (no sharp cut-off); inactive = mostly below about 14%.

The test is described as follows: Cycloheximide Counterscreen for Small Molecule Inhibitors of Shiga Toxin. Note: read at 38.3 µM for the half of the compounds with a filed dose; 0% is about no effect. The note with it: cell reporter, cycloheximide protein synthesis inhibition counterscreen; stronger effect = higher value. A general note: The purpose of a counterscreen is to sort out artefacts and off-target activity.
As to `COc1ccc(CNC(=O)Cc2ccc(-c3ccccc3)cc2)cc1OC`, the max response was -3.24%. In the case of `CC(=O)c1c(C)[nH]c(C(=O)OCC(=O)Nc2cc(S(=O)(=O)N3CCCCC3)ccc2C)c1C` it was -1.55%. Consider `COc1cc(Cl)c(C)cc1NC(=O)[C@@H]1CCCN1C(=O)c1cccs1`, for which the max response was -0.643%. Turning to `Cc1ccc(C2CC2C(=O)NN)cc1` (stereo not given), the max response was 4.7%. Turning to `O=C(Nc1ccnc(-c2ccncc2)n1)c1cccs1`, the max response was -2.6%.

Regarding `COCCCNC(=O)c1ccc2c(c1)ncn2-c1ccccc1OC`, the max response was 10.4%. For the molecule `COc1ccc(-c2cc(=O)oc3cc(OCC(=O)N(C)C4CCS(=O)(=O)C4)ccc23)cc1` (stereo not given), the max response is 3.93%. In the case of `S=c1nc(C23CC4CC(CC(C4)C2)C3)nc2sccn12` it was 1.25%; in that of `CCn1c(=S)sc2c(=O)n(CC(=O)Nc3ccc(OC)cc3)c(C)nc21`, -0.488%; in that of `Cc1ccc(C)c(-n2cc(CN3CCN(C(=O)c4ncn[nH]4)CC3)c(-c3ccccc3)n2)c1`, -1.39%.

In the case of `COc1ccc(C(CNC(=O)COc2ccccc2OC)N2CCCCC2)cc1` (stereo not given), the max response was -6.3%. Under `O=C(NCC1CCCO1)c1ccc2ccccc2n1` (stereo not given) stands 29.9% (active). Take `Cc1cccc(S(=O)(=O)CC(=O)Nc2nc(-c3ccccc3)cs2)c1`: the max response was -5.29%. Regarding `CCOC(=O)C(C)n1cnc2sc(C)c(C)c2c1=O` (stereo not given), the max response is -0.534%. In the case of `CC1=C(C(=O)OC2CCCCC2)C(c2ccccc2F)NC(=O)N1` (stereo not given) it was 13.8%; in that of `Nc1nc(NCc2ccccc2)n(-c2ccccc2)n1`, -3.49%. In the case of `O=C(Nc1cccn(Cc2c(Cl)cccc2Cl)c1=O)c1ccc(Cl)cc1`, the max response is 1.71%.

For `Cc1cccc(N2CCC(NCc3c(C(=O)N4CCCCC4)nc4c(C)cccn34)CC2)c1`, the max response was -4.59%. Turning to `Cc1ccc(-c2csc(NC(=O)c3cccs3)n2)cc1`, the max response is 60.5% (active). For the molecule `Cc1nc(C)c(-c2nnc(-c3cccc(S(=O)(=O)N(C)C)c3)o2)cc1C(=O)NN`, the max response is -1.43%. Take `COc1ccc(C(=O)Nc2ccccc2C(=O)N/N=C/c2ccc(O)c(OC)c2)cc1`: the max response is -7.9%. Under `CCC(=O)Nc1ccc(C(=O)Nc2cc(C)on2)cc1` stands 17.5% (active); under `COc1ccc(NC(=O)N2CCC3(CC2)OCCO3)c(OC)c1`, 0.567%. Regarding `CC(C)OC(=O)CN1CCN(c2ccc(Cl)cc2)CC1`, the max response was -1.75%. On to `Cn1ncc(N2CCN(S(=O)(=O)c3ccc(Br)cc3)CC2)c(Cl)c1=O`, for which the max response was -6.65%. Regarding `CCN(CC)C(=O)CSC(Nc1cccc(F)c1)=C(C#N)C#N`, the max response was -0.453%. Under `c1ccc(-c2noc(-c3cccs3)n2)nc1` stands 17.4% (active); under `O=C(CN1C(=O)S/C(=C\c2ccccc2F)C1=O)NCCCn1ccnc1`, -0.628%. Under `CCN(CCn1cccn1)Cc1nc(-c2ccc(C(=O)OC)cc2)no1` stands -4.94%; under `Cc1cccc(OC(C)C(=O)N2CCc3ccccc3C2)c1` (stereo not given), -3.38%. Under `CC1CCN(C(=S)NC(=O)c2ccccc2Br)CC1` stands 3.84%; under `FC(F)(F)Oc1ccc(-c2cn3cccnc3n2)cc1`, 50.9% (active); under `CCOC(=O)C1=C(C)NC2=C(C(=O)CC(C)(C)C2)C1c1ccsc1` (stereo not given), 8.09%.

As for `CNC(=O)c1csc(-c2ccccc2)n1`, the max response is 13.6% (active). For `Nc1ccc(-c2nnc(-c3ccccc3)o2)cc1`, the max response was 51.7% (active).

As to `COCCCNC(=S)N1CCN(c2nc(-c3cccc(OC)c3)cs2)CC1`, the max response was 9.62%. Regarding `CCN1/C(=C/c2ccc3ccc(C)cc3[n+]2CC)Sc2ccccc21`, the max response is 11.9% (active).

Take `CCCN(CCC)c1ccc(C(O)c2nnc(-c3ccccc3)o2)cc1` (stereo not given): the max response was 26.9%. In the case of `CCOCc1nnc(NC(=O)CCC2CCCCC2)s1` it was 9.52%; in that of `COc1ccc2c(c1)C(=C(C#N)C#N)C(=O)N2CCc1ccccc1`, 13.7% (active). Under `COC(=O)c1cc(S(=O)(=O)N2CCC(C(N)=O)CC2)oc1C` stands -3.53%; under `O=C(Nc1cccc([N+](=O)[O-])c1)Nn1cnnc1`, 3.77%; under `CN(C(=O)CSc1nncc2ccccc12)C1CCCCC1`, 30.4% (active). In the case of `O=C(NCCCn1ccnc1)Nc1ccc(Cl)cc1Cl` it was -6.88%. As for `O=C(CCC(=O)NNc1nc2ccccc2c2nc(-c3ccccc3)nn12)NCCCN1CCCC1=O`, the max response is 10.3%.

Turning to `CCn1cc(S(=O)(=O)c2cccc(C)c2)c(=O)c2cc(F)c(N3CCN(C)CC3)cc21`, the max response is -2.21%. On to `COc1ccc(C(C(=O)NCc2ccccc2)N(Cc2cccs2)C(=O)c2cnccn2)cc1` (stereo not given), for which the max response was 0.798%. Turning to `COc1ccc(Br)cc1C(=O)Nc1cccc(C)c1C`, the max response was -3.3%. Turning to `COc1ccc(C(=O)Nc2ccc(S(=O)(=O)Nc3onc(C)c3C)cc2)cc1OC`, the max response is -2.06%.

On to `Cc1ccc(NS(=O)(=O)c2ccc(F)cc2)nc1`, for which the max response is -3.76%. In the case of `Nc1ccccc1Sc1ccc(C(F)(F)F)cc1[N+](=O)[O-]` it was -0.845%; in that of `Cc1ccc(/C=N/NC(=S)NC2CCCCC2)o1`, 24.4% (active); in that of `CCC(C)[C@H](NC(=O)N1CCn2c1nc1ccccc12)C(=O)NCc1ccc(OC)cc1` (stereo not given in full), 7.87%. Take `CO/N=C(\N)c1ccc([N+](=O)[O-])cc1`: the max response was 0.264%. Under `COc1cccc(NC(=S)N(CCc2c(C)[nH]c3ccccc23)Cc2ccco2)c1` stands -1.95%; under `CCC1(CC)NC(=O)N(Cc2nc3ccccc3s2)C1=O`, 19.8% (active); under `Cc1c(Cl)cccc1NC(=O)CCC(=O)N/N=C/c1ccco1`, -1.66%. For `O=C(CSc1n[nH]c(-c2cccnc2)n1)Nc1ccc(Cl)cc1`, the max response was 1.65%.

Regarding `Cc1cc(C)cc(NC(=O)C2CCCN(S(=O)(=O)c3ccc4[nH]c(=O)ccc4c3)C2)c1` (stereo not given), the max response was 1.72%. For the molecule `C/C(=N/NC(=O)c1ccn(C)n1)c1ccncc1`, the max response was 51.6% (active). On to `Cc1cc(NC(=O)CN2CCC(O)(c3cccc(F)c3)CC2)no1`, for which the max response is 4.43%. In the case of `Cc1ccc(OCc2nnc(NC(=O)OCC(C)C)s2)cc1` it was -6.37%.

Take `COc1ccccc1/C=C/C(=O)NC1CC2CCC1C2` (stereo not given): the max response was 14.3% (active).

For `O=C(Cn1c(=O)n(CC2CS2)c2ccccc21)N1CCCCC1` (stereo not given), the max response was 0.367%. Under `CC(C)(C)n1ncc2c(=O)n(Cc3ccc(Cl)cc3)cnc21` stands 11.3%. As to `O=C(CCn1c(SCC(=O)c2ccccc2)nc2ccccc2c1=O)NCc1ccc(F)cc1`, the max response is -3.48%.

As for `Cn1sc(=O)c2cc(S(=O)(=O)NC3CC3)ccc21`, the max response is -2.97%. With `Cc1cccn2c(=O)c(C=O)c(Nc3ccc(S(N)(=O)=O)cc3)nc12`, the max response is -2.14%. In the case of `COC(=O)c1cccc([N+](=O)[O-])c1CS(=O)(=O)c1ccc(C)cc1` it was 1.48%. Under `CCC(=O)/C(=C(/O)c1ccccc1)c1nc2ccccc2[nH]1` stands 31% (active); under `CCOC(=O)C1(CC2CCCCO2)CCN(Cc2nc(-c3cccs3)oc2C)CC1` (stereo not given), -1.4%. For the molecule `CC(=O)c1ccc2c(c1)OCCOCCOc1ccc(C(C)=O)cc1OCCOCCO2`, the max response was 0.857%. Consider `CCOc1cc(C(=O)O)ccc1OCCOc1ccccc1`, for which the max response was -8.53%. Under `CCCCCCCCCCCCC(NC(C)=O)(C(=O)OCC)C(=O)OCC` stands -2.57%; under `COc1ccc2[nH]cc(CCN3C(=O)c4ccc(C(=O)O)cc4C3=O)c2c1`, 21.7% (active); under `O=S(=O)(c1cccc(-c2nnc3n2CCCCC3)c1)N1CCOCC1`, -0.622%.

Take `Cc1c(CCC(=O)O)c(=O)oc2cc3occ(-c4ccccc4)c3cc12`: the max response is -1.34%. In the case of `O=C(O)CS/C(=C\c1ccc(F)cc1)c1nc2ccccc2s1` it was 37.2% (active); in that of `O=C(Cc1csc(Nc2nc(=S)[nH]c3ccccc23)n1)NCCCN1CCN(c2cccc(Cl)c2)CC1`, 1.69%. On to `COc1ccc(C(CC(=O)N2CCN(c3ccccc3)CC2)c2c(O)cc(OC)cc2OC)cc1` (stereo not given), for which the max response was -2.39% and 0.819%. In the case of `Cc1cccc(NS(=O)(=O)c2ccc(C)c(C(N)=O)c2)c1` it was -1.67%; in that of `COc1cc(CN2CC(C)CC(C)C2)cc([N+](=O)[O-])c1O` (stereo not given), -0.873%; in that of `COc1ccc(OCC(=O)Nc2cc(C)c(Cl)cc2OC)c([N+](=O)[O-])c1`, 13.9% (active).

`CC(=O)NS(=O)(=O)c1ccc(N/C(N)=N/c2nc(C)cc(C)n2)cc1`: the max response is -0.472%. In the case of `O=[N+]([O-])c1ccc2c(c1)C(O)n1nc(-c3ccccc3)nc1S2` (stereo not given) it was -1.52%; in that of `O=C(Nc1cc(-c2nc3ncccc3o2)ccc1Cl)c1ccco1`, 7.89%. In the case of `Cc1cc(C)c(NC(=O)CN2CCCCCC2)c(C)c1`, the max response is 34.2% (active). Under `COc1ccc(CC(=O)N2N=C(C)CC2(O)C(F)(F)F)cc1` (stereo not given) stands 15.5%; under `O=C(c1ccc(OC2CCN(C/C=C/c3ccc(F)cc3)CC2)cc1)N1CCCCC1`, -0.769%; under `O=C(CCC1CCN(C(=O)c2cccc(Cl)c2F)CC1)Nc1ccccc1`, 3.41%. Under `O=C(c1ccc(F)cc1)n1c(=S)nc2ccccn21` stands 53.4% (active); under `CC(=O)N1c2ccc(S(=O)(=O)N3CCCC(C(=O)Nc4cccc(F)c4)C3)cc2CC1C` (stereo not given), -3.59%.

As for `CCCOc1ccc(C(=O)NCCc2ccccc2)cc1`, the max response was 27% (active). `COc1ccc(C)cc1NC(=O)C(Sc1ccccc1)c1ccccc1` (stereo not given): the max response was -3.77%.

Regarding `Cc1cc(C(=O)OCC(=O)Nc2nnc(C(C)C)s2)c2ccccc2n1`, the max response is -2.56%.
